Data published in PubChem BioAssay (EPA / NIEHS).
Activity calls are given as the source filed them. How the source made its calls: active means hit-call score of the fitted dose curve at least 0.9, where 1 is the maximum; inactive means score below 0.9.

Assay: APR_HepG2_NuclearSize_1hr: Apredica 1-hour HepG2 Assay for Nuclear Size (AID 2282670)
Conditions: high-content imaging, actives raise or lower the signal
Protocol: APR_HepG2_1hr is a cell-based, multiplexed-readout assay that uses HepG2, a human liver cell line, with measurements taken at 1 hour after chemical dosing in a 384-well plate.APR_HepG2_NuclearSize_1hr is one of 10 assay component(s) measured or calculated from the APR_HepG2_1hr assay. It is designed to make measurements of cell phenotype, a form of morphology reporter, as detected with fluorescence intensity signals by HCS Fluorescent Imaging technology.Data from the assay component APR_HepG2_NuclearSize_1hr was analyzed into 1 assay endpoint. This assay endpoint, APR_HepG2_NuclearSize_1hr, was analyzed with bidirectional fitting relative to DMSO as the negative control and baseline of activity. Using a type of morphology reporter, measures of all nuclear dna for gain or loss-of-signal activity can be used to understand the signaling at the nuclear-level. Furthermore, this assay endpoint can be referred to as a primary readout, because this assay has produced multiple assay endpoints where this one serves a signaling function. To generalize the intended target to other relatable targets, this assay endpoint is annotated to the cell morphology intended target family, where the subfamily is organelle conformation.
Cells were treated with dimethyl sulfoxide (DMSO) as a solvent control at a final concentration of 0.5% v/v or with compounds in DMSO with a resulting final DMSO concentration of 0.5% v/v. Compound treatment was done at concentrations of 0.39, 0.78, 1.56, 3.12, 6.24, 12.5, 25, 50, 100, and 200 uM in duplicate on each plate. Cells were treated with compounds for 1, 24, or 72 hr. Carbonyl […] m-chloro-phenylhydrazone (CCCP) and taxol were used as positive controls for mitochondrial function and cytoskeletal stability, respectively; DMSO served as the negative control for this experiment. Cells were fixed by the direct addition of 50 uL formaldehyde in Hank's Balanced Salt Solution (HBSS) to a final concentration of 3.7%. After incubation in the fixation medium for 30 min at room temperature (293-298 K), cells were rinsed twice with HBSS and treated with cell permeabilization buffer (16 uL of 0.5% Triton X-100) for 10 min at room temperature (293-298 K) before labeling. For mitochondrial membrane potential and mitochondrial measurements, pre-fixed cells were incubated with 50 uL of MitoTracker Red CMXRos (Invitrogen) at a concentration of 250 nM for 30 min before fixation. In the remaining cases, post-fixed cells were labeled by incubation with a multiplexed mixture of primary antibodies in HBSS for 60 min at room temperature (293-298 K) to detect immunoreactivity of c-Jun (1:500), phospho-histone H3 (1:100), phospho-histone H2A.x (1:200), p53 (1:400), alpha-tubulin (1:200) and Hoechst 33342 (2 ug/mL). Cells were labeled for multiplexed imaging on two separate plates: a) Hoechst 33342, MitoTracker Red, phospho-histone H3, and alpha-tubulin, and b) Hoechst 33342, phospho-histone H2A.x, and c-Jun. A final rinse with HBSS (50 uL) was performed before analysis. The primary and secondary antibodies for the proteins were phospho-histone H3 (rabbit anti-phospho-histone H3 and FITC-donkey anti-rabbit IgG), phospho-histone H2A.x (mouse anti-phospho-histone H2A.x and FITC-donkey anti-mouse IgG), c-Jun (rabbit anti-phospho-c-Jun and Cy3-donkey anti-rabbit IgG), p53 (sheep anti-p53 and Cy5-donkey anti-sheep IgG), alpha-tubulin (mouse anti-alpha-tubulin and Cy5-donkey anti-mouse IgG). These antibodies are available as the CellCiphr HepG2 assay kit (Millipore).Digital images of each well were captured using a Cellomics ArrayScan VTI (Thermo Scientific Cellomics) (0.8 NA objective, 0.63x optical coupler, and XF-93 filter set) at 20x magnification. The images were acquired using the autofocus feature of the ArrayScan instrument, which entails the following steps. First, the camera focuses on channel 1 (Hoechst 33342), where nuclei are identified. Second, a Z offset of 1 um is used for capturing mitochondria (MitoTracker Red). […]

| Structure (SMILES) | outcome |
| --- | --- |
| COC(=O)C=C(C)OP(=O)(OC)OC | inactive |
| CCNc1nc(Cl)nc(NC(C)C)n1 | inactive |
| CCOc1cc(Oc2ccc(C(F)(F)F)cc2Cl)ccc1[N+](=O)[O-] | inactive |
| N#Cc1cc(Br)c(O)c(Br)c1 | inactive |
| CCCC1COC(Cn2cncn2)(c2ccc(Cl)cc2Cl)O1 (stereo not given) | inactive |
| CCNc1nc(Cl)nc(NCC)n1 | inactive |
| CC1=C(C(=O)Nc2ccccc2)SCCO1 | inactive |
| O=C(O)COc1nc(Cl)c(Cl)cc1Cl | inactive |
| Cc1cc(Cl)ccc1OCC(=O)O | inactive |
| C=CC1(C)OC(=O)N(c2cc(Cl)cc(Cl)c2)C1=O (stereo not given) | inactive |
| COc1nc(C)nc(NC(=O)NS(=O)(=O)c2ccccc2CCC(F)(F)F)n1 | inactive |
| COP(=S)(OC)Oc1nc(Cl)c(Cl)cc1Cl | inactive |
| C=CCC1=C(C)[C@@H](OC(=O)[C@@H]2[C@@H](C=C(C)C)C2(C)C)CC1=O | inactive |
| COc1cnc(OC)n2nc(NS(=O)(=O)c3c(OCC(F)F)cccc3C(F)(F)F)nc12 | inactive |
| CCON=C(CC)C1=C(O)CC(c2c(C)cc(C)cc2C)CC1=O (stereo not given) | inactive |
| CC1COC(Cn2cncn2)(c2ccc(Oc3ccc(Cl)cc3)cc2Cl)O1 (stereo not given) | inactive |
| OC(c1ccc(Cl)cc1)(c1cncnc1)c1ccccc1Cl (stereo not given) | inactive |
| CCc1nn(C)c(C(=O)NCc2ccc(C(C)(C)C)cc2)c1Cl | inactive |
| N#CC(CCc1ccc(Cl)cc1)(Cn1cncn1)c1ccccc1 (stereo not given) | inactive |
| CCOC(=O)CC(SP(=S)(OC)OC)C(=O)OCC (stereo not given) | inactive |

| Structure (SMILES) | outcome |
| --- | --- |
| Cc1ccc(-c2c(Cl)nc(C#N)n2S(=O)(=O)N(C)C)cc1 | inactive |
| C=CCC1=C(C)C(OC(=O)C2C(C=C(C)C)C2(C)C)CC1=O (stereo not given) | inactive |
| COc1ccc(C(c2ccc(OC)cc2)C(Cl)(Cl)Cl)cc1 | inactive |
| CC(C)(C)c1ccc(CSc2cnn(C(C)(C)C)c(=O)c2Cl)cc1 | inactive |
| O=C(Nc1ccccc1)Nc1ccnc(Cl)c1 | inactive |
| Fc1ccc(Oc2ccnc3cc(Cl)cc(Cl)c23)cc1 | inactive |
| CS/C(C)=N/OC(=O)N(C)SN(C)C(=O)O/N=C(\C)SC | inactive |
| CCCCNC(=O)OCC#CI | inactive |
| COc1nc(C)nc(NC(=O)NS(=O)(=O)c2ccccc2Cl)n1 | inactive |
| Oc1ccccc1-c1ccccc1 | inactive |
| CON(C)C(=O)Nc1ccc(Cl)c(Cl)c1 | inactive |
| C#CCOS(=O)OC1CCCCC1Oc1ccc(C(C)(C)C)cc1 (stereo not given) | inactive |
| N#Cc1nn(-c2c(Cl)cc(C(F)(F)F)cc2Cl)c(N)c1S(=O)C(F)(F)F (stereo not given) | inactive |
| COP(N)(=O)SC (stereo not given) | inactive |
| CN(C)C(=S)SSC(=S)N(C)C | inactive |
| CCOP(=S)(OCC)SCn1c(=O)oc2cc(Cl)ccc21 | inactive |
| CNC(=O)ON=CC(C)(C)SC | inactive |
| Cc1c(F)c(F)c(COC(=O)C2C(/C=C(\Cl)C(F)(F)F)C2(C)C)c(F)c1F (stereo not given) | inactive |
| COC(=O)C(C)Oc1ccc(Oc2ccc(Cl)cc2Cl)cc1 (stereo not given) | inactive |
| CC(C)C1(C)N=C(c2nc3ccccc3cc2C(=O)O)NC1=O (stereo not given) | inactive |
